In the library only some 17% were active in any assay of this set; here they are far more common.
TDP1 block – blocks human tyrosyl-DNA phosphodiesterase 1 | Q9NUW8 | recombinant TDP1, AlphaScreen DNA substrate cleavage | 0.28% of 350,000 active | AID 485290 | Potency, µM (series often up to 130 µM), usual class: inhibitors; also: nearly all actives have a fitted effect of over 40% in size
Target sequence (Q9NUW8 whole entry, looked up): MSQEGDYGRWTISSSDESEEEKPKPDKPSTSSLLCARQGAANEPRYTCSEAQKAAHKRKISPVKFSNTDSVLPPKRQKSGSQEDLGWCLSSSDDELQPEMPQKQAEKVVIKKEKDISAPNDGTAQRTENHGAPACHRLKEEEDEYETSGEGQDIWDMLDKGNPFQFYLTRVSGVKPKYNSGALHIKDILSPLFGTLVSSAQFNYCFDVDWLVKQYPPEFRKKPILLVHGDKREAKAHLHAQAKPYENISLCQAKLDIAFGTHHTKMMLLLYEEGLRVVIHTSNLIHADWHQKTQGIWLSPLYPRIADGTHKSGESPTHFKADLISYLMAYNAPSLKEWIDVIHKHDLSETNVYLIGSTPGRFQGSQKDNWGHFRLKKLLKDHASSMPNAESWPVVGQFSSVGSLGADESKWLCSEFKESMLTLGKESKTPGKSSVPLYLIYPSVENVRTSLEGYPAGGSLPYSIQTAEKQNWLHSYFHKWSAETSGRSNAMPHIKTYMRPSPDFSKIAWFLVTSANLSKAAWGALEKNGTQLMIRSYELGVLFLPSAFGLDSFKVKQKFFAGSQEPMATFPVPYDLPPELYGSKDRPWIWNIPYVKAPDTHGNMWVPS
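Compounds were preincubated with Tdp1 (1 nM final) for 15 min at room temperature before substrate (15 nM final) started a 5 min reaction; beads (10 ug/ml final) were then added for 10 min before AlphaScreen detection.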
TDP1 cell CPT – DT40-hTDP1 cell growth loss with CPT; AID 686979; Potency, µM (top dose mostly 46.2 µM), usual class: inhibitors; chicken DT40 Tdp1-/-;hTDP1 cells + 20 nM CPT, ATP luminescence, 48 h; 12% of 420,000 active; also: nearly all actives have a fitted effect of over 55% in size
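Chicken DT40 Tdp1-/- cells stably complemented with human TDP1 were seeded at 400 cells/well in medium containing 20 nM camptothecin, exposed to pin-transferred compounds, and grown at 37 °C for at least 48 hr. Viability was read as ATP luminescence.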
TDP1 cell noCPT – qHTS for Inhibitors of human tyrosyl-DNA phosphodiesterase 1 (TDP1): qHTS in cells in absence of CPT | DT40 Tdp1-/- hTDP1 cells, no CPT, ATP luminescence, 48 h | Potency, µM (highest dose often 46.2 µM), most hits filed as inhibitors | 15% of 420,000 active; also: nearly all actives have a fitted effect of over 55% in size
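Cells were dispensed at 400 per well, compounds added by pin tool, plates incubated ≥48 hr at 37 °C, then CellTiter-Glo added for 30 min at room temperature before luminescence reading. Line: DT40 Tdp1-/- complemented with hTDP1; camptothecin omitted.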
ClpP mod – qHTS Assay for Activators of ClpP; ATP-dependent Clp protease proteolytic subunit (Bacillus subtilis (strain 168)), P80244; 1.9% of 340,000 active; Potency, µM (titrated, usually from 57.5 µM); purified B. subtilis ClpP, FRET peptide cleavage, 20 min; active = well fitted falling curve with a large enough effect; inconclusive = small, poorly fitted or top-dose-only effect; inactive = no such curve, though single readings can be large or run the other way; also: the source files actives as falling curves though it sought activators and does not explain the sign; nearly all actives have a fitted effect of over 65% in size
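Buffer: 100 mM Tris/HCl pH8, 100 mM KCl, 0.05% low protease BSA, 2.5% glycerol, 0.01% Tween-20. ClpP 10 microg/mL final; 20 min RT; delta FRET normalized to ADEP and DMSO controls.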
Each line names hits and unclear results; the compound was inactive in the other large screens. Unless noted, calls follow the shape of the dose curve; as a rule, active = well fitted curve in the direction sought with a large enough effect; inconclusive = small, poorly fitted or top-dose-only effect, or another doubt; inactive = no such curve, though single readings can be large; an effect the other way counts as inactive or inconclusive.

CCN(CC)S(=O)(=O)c1ccc2c(c1)nc(CCC(=O)Nc1ccccc1Cc1ccccc1)n2CC	TDP1 cell CPT 21µM, TDP1 cell noCPT 23µM
CC(=O)N1CCN(C(=S)c2ccc(-c3ccc(Cl)cc3)o2)CC1	TDP1 cell CPT inconclusive, TDP1 cell noCPT 26µM
C=Cc1ccc(C(=O)NC2CCCN(Cc3ccccc3F)C2)cc1 (stereo not drawn)	TDP1 cell CPT inconclusive, TDP1 cell noCPT inconclusive
OCCN1CCN(c2cc(-c3ccc4ccccc4c3)nc3ccnn23)CC1	TDP1 cell CPT 18µM, TDP1 cell noCPT inconclusive (no result: TDP1 block)
Cc1cc(=O)n(C)c(=O)n1CCCCCCOc1cccc([N+](=O)[O-])c1	TDP1 cell CPT 26µM, TDP1 cell noCPT 16µM
O=C1CCCC2=C1C(c1cccs1)n1nc(SCc3ccccc3F)nc1N2 (stereo not drawn)	TDP1 cell CPT 11.6µM, TDP1 cell noCPT 23.1µM, ClpP mod inconclusive
O=c1oc2ccc3ccccc3c2cc1-c1nnc(Nc2ccccc2)s1	TDP1 cell noCPT inconclusive
COc1cccc(-c2nc(CS(=O)(=O)CC(=O)NC3CCCCCC3)c(C)o2)c1	TDP1 cell CPT inconclusive
Cc1cccc(NC(=O)c2oc3c(c2C)C(=O)CC(C)(C)C3)n1	TDP1 cell CPT 12µM, TDP1 cell noCPT 5.2µM
CCOc1ccccc1N(CC(=O)Nc1ccccc1)S(=O)(=O)c1ccccc1	TDP1 cell CPT inconclusive, TDP1 cell noCPT 26µM (no result: TDP1 block)
CCN(CC)c1nc(-c2cccc(OC)c2O)nc2ccccc12	TDP1 cell CPT 18µM, TDP1 cell noCPT 23µM
O=C(COC(=O)COc1ccccc1)Nc1ncc([N+](=O)[O-])s1	TDP1 cell CPT 23µM, TDP1 cell noCPT inconclusive
Cc1nc2cc(-c3ccccc3)nn2c(C)c1CCC(=O)NCc1cccc(Cl)c1	TDP1 cell CPT 25.9µM, TDP1 cell noCPT inconclusive
O=C(c1cccs1)N1CCC(c2nc(-c3ccc(S(=O)(=O)N4CCOCC4)cc3)no2)CC1	TDP1 cell CPT inconclusive, TDP1 cell noCPT 18.4µM
CCOC(=O)CN1C(=O)/C(=C/c2ccccc2Br)Oc2ccccc21	TDP1 cell CPT inconclusive, TDP1 cell noCPT inconclusive (no result: TDP1 block)
O=C(CCN1CCCCC1)Nc1ccc2c(c1)C(=O)c1ccc(NC(=O)CCN3CCCCC3)cc1C2=O	none (no result: TDP1 cell CPT, TDP1 cell noCPT, ClpP mod)
Cc1ccc(-c2cc3ncc(C(=O)c4cc([N+](=O)[O-])ccc4O)cn3n2)cc1	TDP1 cell CPT inconclusive, TDP1 cell noCPT 2.31µM
O=C(NC(c1ccccc1)c1cnccn1)C1CCN(CCOc2ccc(Cl)cc2Cl)CC1 (stereo not drawn)	TDP1 cell CPT 16µM, TDP1 cell noCPT 18µM (no result: TDP1 block)
CCC(=O)Nc1ccc2c(c1)OC[C@@H](C)N(Cc1ccccc1F)C[C@@H](C)[C@@H](OC)CN(C)C2=O	none (no result: TDP1 block)
COc1cccc(Cn2c(C(C)n3c(-c4cnccn4)nc4ccccc43)nc3ccccc32)c1 (stereo not drawn)	TDP1 cell CPT inconclusive, TDP1 cell noCPT 20.6µM, ClpP mod inconclusive (no result: TDP1 block)
COc1ccc(-c2oc3ncn4nc(-c5ccccc5Br)nc4c3c2-c2ccc(OC)cc2)cc1	TDP1 cell noCPT inconclusive
O=c1cc(-c2ccc(O)cc2)oc2ccc3ccccc3c12	TDP1 block 32µM, TDP1 cell CPT inconclusive, TDP1 cell noCPT 16µM
COc1cccc(C(=O)NNc2c3ccccc3nc3ccccc23)c1	TDP1 cell CPT inconclusive, TDP1 cell noCPT 12µM (no result: TDP1 block)
Cn1nnnc1SCCNCc1ccccc1Cl	none
Cc1sc(N)nc1-c1ccccc1	none
Cc1ccc(S(=O)(=O)c2nnn3c2nc(N(C)Cc2ccccc2)c2cc(Cl)ccc23)cc1C	TDP1 cell CPT 13µM, TDP1 cell noCPT 12µM, ClpP mod inconclusive
CSc1nc(C)cc(C)c1S(=O)(=O)c1ccccc1C	TDP1 cell CPT inconclusive, TDP1 cell noCPT inconclusive
COc1ccccc1Oc1cc(C#N)c(C#N)cc1-n1nnc2ccccc21	TDP1 cell CPT 23µM, TDP1 cell noCPT 18µM
CC(C)(C)OC(=O)N1C[C@H](O)C[C@H]1C(=O)OCC(=O)c1ccc([N+](=O)[O-])cc1	TDP1 cell CPT 16µM, TDP1 cell noCPT inconclusive
O=C(Nc1cccc(S(=O)(=O)N2CCCCCC2)c1)c1cc(=O)c2ccccc2o1	TDP1 cell CPT 23µM, TDP1 cell noCPT 13µM (no result: ClpP mod)
O=C(Nc1ccccc1)N1CCC(c2nc(-c3ccc(S(=O)(=O)N4CCOCC4)cc3)no2)CC1	TDP1 cell CPT 4.11µM, TDP1 cell noCPT 3.26µM
O=C(NCC1CCCCC1)C1(CC2CC(c3ccc(Cl)cc3)=NO2)CCNCC1 (stereo not drawn)	TDP1 cell CPT 23µM, TDP1 cell noCPT 18µM (no result: TDP1 block)
O=C(NC(c1ccc(-c2ccccc2)cc1)c1cnccn1)C1CCN(Cc2ccc3c(c2)OCO3)CC1 (stereo not drawn)	TDP1 cell CPT 5.8µM, TDP1 cell noCPT 5.2µM (no result: TDP1 block)
COc1ccc(Cn2c(C(=O)O)c(CNCCc3ccccc3Cl)c3ccc(C)cc32)cc1	TDP1 cell CPT inconclusive, TDP1 cell noCPT inconclusive, ClpP mod inconclusive
CCCS(=O)(=O)NC(=O)C1(C)CCN(C(=O)COc2ccc(Cl)cc2Cl)C1 (stereo not drawn)	none (no result: TDP1 block)
Cc1c([N+](=O)[O-])cc(C(=O)Nc2ccc(Cc3ccncc3)cc2)cc1[N+](=O)[O-]	none
Cc1ccc2c(c1)/C(=C/c1ccccc1F)C(=O)N2	TDP1 cell CPT inconclusive, TDP1 cell noCPT inconclusive (no result: TDP1 block)
Cc1ccc(C)c(Nc2nn3c(=O)c4ccc(C(=O)NCc5cccs5)cc4nc3s2)c1	TDP1 cell CPT inconclusive, TDP1 cell noCPT 15µM
Cc1ccc(S(=O)(=O)N2CCCCC2)cc1NC(=O)Cn1cnnn1	none
CCOc1ccccc1OCCCC(=O)Nc1ccc(Cl)c(S(=O)(=O)N2CCOCC2)c1	TDP1 cell CPT inconclusive, TDP1 cell noCPT inconclusive
O=C1CC(c2ccccc2)Cc2[nH]c(=O)c(-c3nc(-c4ccc(Cl)cc4)cs3)cc21 (stereo not drawn)	TDP1 cell CPT 0.58µM, TDP1 cell noCPT 0.65µM
Cc1cccc2c1-c1sc(C(=O)NCc3ccc(Cl)cc3)cc1CO2	none
Cc1cc(C)c(-c2n[nH]c3c2C(c2ccccc2F)N(Cc2ccco2)C3=O)c(O)c1 (stereo not drawn)	TDP1 cell CPT 21µM, TDP1 cell noCPT 21µM
CC[N+](C)(CC)CCOC(=O)C1c2ccccc2Oc2ccccc21	TDP1 cell CPT inconclusive
CCOC(=O)C(=O)c1c(C)cc2ccccn12	none
Cc1cc(C)c(C)c(S(=O)(=O)N2CCN(CC(=O)Nc3sccc3C#N)CC2)c1C	TDP1 cell CPT 26µM, TDP1 cell noCPT inconclusive
O=S(=O)(c1ccccc1)N1CCC2(CCCN(Cc3ccccc3)C2)CC1	TDP1 cell noCPT inconclusive (no result: TDP1 block, ClpP mod)
CCc1nc2ccc(C(=O)NCc3ccc(N(C)C)cc3)cc2nc1CC	TDP1 cell CPT inconclusive, TDP1 cell noCPT inconclusive
Cc1cc(C(=O)CSc2nc3ccccc3c(=O)[nH]2)c(C)n1CC1CCCO1 (stereo not drawn)	TDP1 cell CPT 13µM, TDP1 cell noCPT 10.3µM
Cc1noc(C)c1C(=O)N1CCC2(CCCN(C(c3ccccc3)c3ccccc3)C2)CC1	TDP1 cell CPT inconclusive, TDP1 cell noCPT 23µM (no result: TDP1 block, ClpP mod)

Compound activity deposited in PubChem by National Center for Advancing Translational Sciences (NCATS).
